HP1b binding inh – HTS for Inhibitors of HP1-beta Chromodomain Interactions with Methylated Histone Tails; Chromobox protein homolog 1 (Homo sapiens), P83916; 0.56% of 390,000 active; Potency, µM (titrated, usually from 114 µM), most hits filed as inhibitors; AID 540317, 2011; AlphaScreen HP1-beta / biotin-H3K9me3 peptide binding; also: nearly all actives have a fitted effect of over 70% in size
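AlphaScreen: HP1-beta (50 nM) preformed 30 min with biotin-H3(1-18)K9me3 peptide (50 nM) in PBS pH 7.4, 0.01% Tween-20. Compound added for 30 min at RT, then streptavidin donor/nickel chelate acceptor beads (10 ug/mL) for 30 min.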
JMJD2A Tudor inh – qHTS Assay for Inhibitors of JMJD2A-Tudor Domain; Lysine-specific demethylase 4A (Homo sapiens), O75164; AlphaScreen JMJD2A-Tudor / H3K4me3 peptide binding; Potency, µM (doses to about 114 µM), usual class: inhibitors; 4.4% of 390,000 active; AID 504339, 2011; also: nearly all actives have a fitted effect of over 50% in size
G9a inh – qHTS Assay for Inhibitors of Histone Lysine Methyltransferase G9a | AID 504332, 2011 | Potency, µM (series often up to 102 µM), usual class: inhibitors | 8.8% of 350,000 active | Histone-lysine N-methyltransferase EHMT2 (Homo sapiens), Q96KQ7 | G9a H3K9 monomethylation, AlphaScreen, 2 h; also: nearly all actives have a fitted effect of over 75% in size
Target sequence (Q96KQ7 913-1193 limits assumed): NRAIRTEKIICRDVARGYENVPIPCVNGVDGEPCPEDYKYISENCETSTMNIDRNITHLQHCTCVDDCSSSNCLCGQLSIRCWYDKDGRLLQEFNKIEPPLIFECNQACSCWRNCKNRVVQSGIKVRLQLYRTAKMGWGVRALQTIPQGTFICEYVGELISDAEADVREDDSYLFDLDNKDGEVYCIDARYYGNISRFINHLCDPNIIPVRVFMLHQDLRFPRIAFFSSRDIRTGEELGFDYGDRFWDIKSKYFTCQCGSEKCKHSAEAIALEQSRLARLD
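Chemiluminescent proximity detection of H3K9 monomethylation, read after 10 min bead incubation in the dark. Reaction: 20 nM G9a, 500 nM biotin-H3K9 peptide, 20 uM SAM cofactor, 2 h, room temperature, following 15 min enzyme-compound preincubation.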
PI5P4Ka inh – qHTS for Inhibitors of phosphatidylinositol 5-phosphate 4-kinase (PI5P4K); Phosphatidylinositol 5-phosphate 4-kinase type-2 alpha (Homo sapiens), P48426; PI5P4Kalpha enzyme, ADP-Glo luminescence, 60 min; stronger effect = lower value; max response, %; 1.2% of 330,000 active; AID 652105, 2013; active = max response of -50% or lower; inconclusive = between -30% and -50%; inactive = -30% or higher; also: value at the top dose of about 77 µM
Target sequence (P48426 whole entry, looked up): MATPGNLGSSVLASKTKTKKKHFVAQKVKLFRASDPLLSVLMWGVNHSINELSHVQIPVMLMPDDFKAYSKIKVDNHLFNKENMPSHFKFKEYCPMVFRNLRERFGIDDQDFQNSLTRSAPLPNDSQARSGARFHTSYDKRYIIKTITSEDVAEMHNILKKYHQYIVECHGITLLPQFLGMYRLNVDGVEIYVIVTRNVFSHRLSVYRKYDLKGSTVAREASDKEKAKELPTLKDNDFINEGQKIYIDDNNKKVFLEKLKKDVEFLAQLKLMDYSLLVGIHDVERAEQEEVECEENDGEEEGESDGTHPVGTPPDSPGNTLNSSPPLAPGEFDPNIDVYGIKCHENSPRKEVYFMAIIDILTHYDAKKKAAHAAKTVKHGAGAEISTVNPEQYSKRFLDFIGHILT
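Human PI5P4Kalpha with substrate in 0.038 M HEPES pH 7.4, 0.28 mM EGTA, 0.1% CHAPS, 5% DMSO; reaction started with 5 microM ATP (final), 60 min at room temperature. ADP formed read by ADP-Glo luminescence.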
PLK1 PBD block – qHTS for Inhibitors of PLK1-PDB (polo-like kinase 1 - polo-box domain): Primary Screen | Serine/threonine-protein kinase PLK1 (Homo sapiens), P53350 | Potency, µM, most hits filed as inhibitors | Plk1 PBD binding of FITC phosphopeptide, fluorescence polarization | 2.8% of 360,000 active; also: series mostly up to about 57 µM; nearly all actives have a fitted effect of over 65% in size
BAZ2B block – qHTS Assay for Inhibitors of BAZ2B. Bromodomain adjacent to zinc finger domain protein 2B (Homo sapiens), Q9UIF8. 4.4% of 360,000 active. Potency, µM (top dose mostly 114 µM), actives largely listed as inhibitors. AID 504333, 2011. AlphaScreen BAZ2B-H3K14Ac peptide displacement; also: nearly all actives have a fitted effect of over 60% in size
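Multi-concentration screen (max 110 uM) measuring displacement of acetylated histone H3 peptide from BAZ2B by AlphaScreen, using 50 nM protein, 50 nM peptide and 10 ug/mL streptavidin donor plus Ni-chelate acceptor beads.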
A number is an active result; 0 = inactive; ? = inconclusive; - = no result shown; [ ] = another dose, or the depositor's remark. In the library only some 12% were active in any assay of this set; here they are far more common. Unless noted, calls follow the shape of the dose curve; as a rule, active = well fitted curve in the direction sought with a large enough effect; inconclusive = small, poorly fitted or top-dose-only effect, or another doubt; inactive = no such curve, though single readings can be large; an effect the other way counts as inactive or inconclusive.

SMILES | HP1b binding inh | JMJD2A Tudor inh | G9a inh | PI5P4Ka inh | PLK1 PBD block | BAZ2B block
Cc1cccc(N2CCN(c3nc4ccc(C)cc4n4cnnc34)CC2C)c1 (centres undefined) | 0 | ? | ? | - | - | ?
COCCCN1C(=O)C(CC(=O)NC2CC2)CC(C(=O)N(C(C)C)C(C)C)=C1C (centres undefined) | - | - | - | 0 | 0 | -
O=C(CCN1C(=O)c2ccccc2C1=O)CN1CCOCC1 | 0 | 0 | 50.1µM | 0 | 0 | 0
O=C(COC(=O)c1ccccc1Cl)Nc1ccc2[nH]c(=O)[nH]c2c1 | 0 | 0 | 0 | 0 | 0 | 0
Cc1ccc(C(=O)O)cc1-c1ccc(C=C2C(=O)c3ccccc3C2=O)o1 | 40µM | ? | 18µM | 0 | ? | 50µM
O=C(Cc1ccc(F)cc1)Nc1nnc(SCC(=O)NC2CCCC2)s1 | 0 | 0 | 0 | 0 | 0 | 0
CCOC(=O)c1c(/N=C/C2=C(O)CC(C)(C)CC2=O)sc2c1CCCC2 | 0 | 0 | 0 | 0 | 0 | 0
Cc1cc(NC(=O)CCS(=O)(=O)c2ccc3c(c2)NC(=O)C(C)S3)ccc1Br (centres undefined) | 0 | 0 | 0 | 0 | 0 | 0
Cc1ccc(NC(=O)CN2C(=O)CCn3nc(-c4cccn4C)cc32)cc1 | 0 | 0 | 0 | - | - | ?
Cc1ccc(C2CC(=O)Oc3cc(C)c(Cl)cc32)cc1 (centres undefined) | - | - | 0 | - | - | -
CCc1cc2c(cc3c(=O)n(CCCC(=O)NCc4cccc(Br)c4)ncn32)s1 | 0 | 0 | 0 | - | - | 0
NS(=O)(=O)c1ccc(CCNC(=O)c2nc(SCc3ccccc3F)ncc2Cl)cc1 | 0 | 0 | 0 | - | - | 0
COc1ccc(C)cc1NC(=O)CCc1ccc(S(=O)(=O)N2CCOCC2)cc1 | 0 | 0 | 0 | 0 | 0 | 0
Cc1oc2ccc(O)c(CN3CCN(Cc4ccccc4)CC3)c2c1C(=O)Nc1ccccc1 | 0 | ? | ? | - | - | 0
Cc1c(OC(C)C(=O)NCC(O)c2ccccc2)ccc2c3c(c(=O)oc12)CCC3 (centres undefined) | 0 | 0 | - | 0 | 0 | 0
CC(OC(=O)c1cccc(S(=O)(=O)N2CCCC2)c1)C(=O)NC1CCCCC1C (centres undefined) | 0 | 0 | ? | 0 | 0 | 0
O=C1NC(=S)SC1=Cc1ccccc1Br | ? | ? | - | -72.1 | 0 | -
Cc1c2cnn(CC(=O)NCCc3ccccc3)c(=O)c2c(C)n1Cc1ccccc1Cl | 0 | 0 | 0 | - | - | 0
Cc1ccc(/C=N/NC(=O)CSc2nnc(-c3ccc(Cl)cc3)n2-c2ccc(Cl)cc2)o1 | 0 | 0 | 0 | 0 | 0 | 0
CC(=O)Nc1ccc2nc(-c3ccccn3)[nH]c2c1 | 0 | 56µM | ? | 0 | 0 | ?
COc1ccc(-c2nc(C#N)c(N3CCc4ccccc4C3)o2)cc1OC | 0 | ? | 28.2µM | - | 0 | 7.08µM
O=C1CCC(C(=O)OCC(=O)N2N=C3/C(=C/c4ccccc4)CCCC3C2c2ccccc2)N1 (centres undefined) | 0 | ? | 56µM | - | 0 | ?
O=C(NCc1ccccn1)C(F)(F)C(F)(F)C(=O)NCc1ccccn1 | 0 | 0 | ? | 0 | 0 | 0
COc1cc2c(cc1NC(=O)CN1CCN(S(=O)(=O)c3ccccc3F)CC1)oc1ccccc12 | 0 | 0[11.4 µM] | 0 | ? | 3.4µM | 0
COc1ccc(-c2n[nH]c(=S)n2-c2ccccc2C)cc1 | 0 | ? | 4.5µM | 0 | ? | 0
SMILES | HP1b binding inh | JMJD2A Tudor inh | G9a inh | PI5P4Ka inh | PLK1 PBD block | BAZ2B block
Cc1cc(/C=C2\SC(=S)NC2=O)c(C)n1C1CC1 | 0 | 44.7µM | ? | - | 0 | 44.7µM
C=CCn1c(-c2cccn(Cc3cccc(Cl)c3)c2=O)n[nH]c1=S | 0 | 20µM | 11.2µM | - | 0 | 0
Cc1cc(C)c(S(=O)(=O)Nc2nnc(CC(C)C)s2)c(C)c1 | 0 | 0 | - | 0 | 0 | 0
N#C/C(=C/c1ccc(-c2cc(C(=O)O)cc(C(=O)O)c2)o1)c1nc2ccccc2s1 | - | - | 11µM | - | - | 56µM
C/C(=C\C(=O)c1cccnc1)Nc1ccc(O)cc1 | ? | 0 | 0 | - | 0 | 0
O=C(O)c1cc(-c2ccco2)nc2cc3ccccc3cc12 | 0 | ? | 11µM | ? | ? | 56µM
O=C(c1ccco1)N1CCC2(CCN(Cc3ccccc3)CC2)CC1 | - | - | 0[12.7 µM] | - | - | -
Cc1ccc2nc(Cl)c3cc(C(=O)NC4CCC(C)CC4)sc3c2c1 (centres undefined) | 0 | 0 | 0 | - | - | 0
COc1ccc(N2CSC3=C(C#N)C(c4cc(OC)ccc4OC)CC(=O)N3C2)c(OC)c1 (centres undefined) | 16µM | 22µM | 2.2µM | -85 | 3.8µM | 45µM
O=c1oc2ccccc2c(Cl)c1CN1CCCCC1 | 0 | 0 | 50.1µM | 0 | 11.9µM | 0
CN(Cc1ccccc1)C(=O)c1[nH]cnc1C(=O)Nc1nccs1 | 0 | 56µM | 0[0.501 µM] | ? | ? | 25µM
c1ccc(NCc2cccnc2)cc1 | 0 | 0 | 45µM | 0 | 0 | 0
CCC1CCCCN1C(=O)Cn1c(=O)n(-c2ccccc2C(F)(F)F)c(=O)c2c(C)c(C(=O)N(C)C)sc21 (centres undefined) | 0 | 0 | 0 | - | - | 0
O=C(Cn1nc(Cl)nc1Cl)c1ccc2c(c1)OCCO2 | 0 | 0 | ? | 0 | 12µM | 0
COc1ccccc1OCCSc1nc2ccccc2n1CC(=O)N1CCOCC1 | 0 | 0 | 0 | - | - | 0
COc1ccc(N(Cc2cc3ccc(C)cc3[nH]c2=O)C(=O)c2ccco2)cc1 | 0 | 0 | 71µM | 0 | 0 | 0
N#Cc1ccc(C(=O)NC(=S)N2CCOCC2)cc1 | 0 | 0 | - | 0 | 0 | -
Cc1cc(C)c(O)c(N)c1 | - | - | 2.2µM | - | - | ?
COC(=O)c1ccc(C2/C(=C(/O)c3ccc(OC)cc3)C(=O)C(=O)N2c2cc(C)on2)cc1 (centres undefined) | 0 | 0 | 0[12.7 µM] | 0 | 0 | 0
